Experimental data: PubChem BioAssay (NCI)
Several values for one entry are separate records, joined by “and”; a condition that tells them apart may be missing. Equal values may be shown once. About 79,000 compounds went through this panel and 15% of them were active in at least one assay; those are over-represented in the sample as a whole. More than one record can exist for a structure, and the calls need not agree. Activity calls are given as the source filed them. No stated cut-off is given here; in the data, active means growth inhibition above about 70%; inactive means the rest.

Key:
[1] = NCI Yeast Anticancer Drug Screen. Data for the rad52 strain (AID 147);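 further: 0% = growth of vehicle-treated control cultures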; conditions: S. cerevisiae rad52 mutant growth inhibition, stronger effect = higher value
Method in brief: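 Genetically altered yeast (DNA damage repair defect) treated with compound; inhibition calculated relative to vehicle.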

[2] = NCI Yeast Anticancer Drug Screen. Data for the wt1 strain (AID 149);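 further: 0% = growth of vehicle-treated wt1 cultures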; conditions: S. cerevisiae wt1 strain (SPY 50644) growth inhibition, stronger effect = higher value
Method in brief: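 Readout: yeast growth inhibition, normalised to vehicle controls, in the wt1 strain exposed to test compounds.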

[3] = NCI Yeast Anticancer Drug Screen. Data for the rad50EPP+ strain (AID 151);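 further: 0% = growth of vehicle-treated control cultures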; conditions: S. cerevisiae rad50 mutant strain, stronger effect = higher value
Method in brief: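 Strain rad50EPP+; compound exposure; % growth inhibition vs vehicle.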

[4] = NCI Yeast Anticancer Drug Screen. Data for the mgt1 strain (AID 153); conditions: S. cerevisiae mgt1 mutant growth inhibition, stronger effect = higher value
Method in brief: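 Read-out: yeast growth inhibition vs vehicle control. Strain mgt1, drawn from a panel altered in DNA damage repair or cell cycle control.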

[5] = NCI Yeast Anticancer Drug Screen. Data for the rad50 strain (AID 155);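 further: 0% = growth of vehicle-only cultures of the same strain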; conditions: S. cerevisiae rad50 strain growth inhibition, stronger effect = higher value
Method in brief: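 Compounds were tested on a yeast strain with an engineered DNA damage repair alteration; the reported value is growth inhibition normalised to vehicle treatment.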

[6] = NCI Yeast Anticancer Drug Screen. Data for the mec2-1 strain (AID 157); conditions: S. cerevisiae mec2-1 strain, stronger effect = higher value
Method in brief: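 Cells of the genetically defined mec2-1 yeast strain are incubated with test compound. Inhibition of growth is calculated against vehicle-treated controls.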

[7] = NCI Yeast Anticancer Drug Screen. Data for the rad14 strain (AID 159);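 further: 0% = growth of vehicle-treated control cultures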; conditions: S. cerevisiae rad14 strain growth inhibition, stronger effect = higher value
Method in brief: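 Compound-treated yeast with a defined DNA-repair lesion; growth inhibition normalised to vehicle-treated cultures.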

[8] = NCI Yeast Anticancer Drug Screen. Data for the sgs1 mgt1 strain (AID 161);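 further: 0% = growth of cultures given vehicle only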; conditions: S. cerevisiae sgs1 mgt1 strain, stronger effect = higher value
Method in brief: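 Mutant yeast exposed to compound; growth scored against vehicle-only wells.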

[9] = NCI Yeast Anticancer Drug Screen. Data for the CLN2oe strain (AID 163);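 further: 0% = growth of vehicle-only control cultures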; conditions: S. cerevisiae CLN2oe strain, stronger effect = higher value
Method in brief: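 Strain altered in cell-cycle control, incubated with compound; growth compared to solvent-treated controls.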

[10] = NCI Yeast Anticancer Drug Screen. Data for the cln2 rad14 strain (AID 165);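 further: 0% = growth equal to vehicle treated cultures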; conditions: S. cerevisiae cln2 rad14 strain, stronger effect = higher value
Method in brief: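 The screen exposed genetically defined yeast (cln2 rad14) to test compounds and scored growth inhibition relative to vehicle-treated controls.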

[11] = NCI Yeast Anticancer Drug Screen. Data for the bub3 strain (AID 167); conditions: S. cerevisiae bub3 mutant strain, stronger effect = higher value
Method in brief: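 Growth of a checkpoint-deficient yeast mutant is measured after compound exposure. Values represent inhibition relative to vehicle.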

[12] = NCI Yeast Anticancer Drug Screen. Data for the wt2 strain (AID 169);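 further: 0% = growth of vehicle-treated yeast cultures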; conditions: S. cerevisiae wt2 strain growth inhibition, stronger effect = higher value
Method in brief: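 Steps: yeast strain treated with compound; growth recorded; inhibition calculated relative to cultures given vehicle alone.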

[13] = NCI Yeast Anticancer Drug Screen. Data for the mlh1 strain (AID 171);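 further: 0% = growth of vehicle-treated control cultures of the same strain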; conditions: S. cerevisiae mlh1 strain growth inhibition, stronger effect = higher value
Method in brief: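 Yeast screen: mutant strain plus compound, growth scored against vehicle control wells.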

[14] = NCI Yeast Anticancer Drug Screen. Data for the sgs1 strain (AID 173);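 further: 0% = growth of vehicle-only control cultures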; conditions: S. cerevisiae sgs1 mutant, stronger effect = higher value
Method in brief: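 Inhibition of yeast growth served as the measure. The mutant strain was treated with each compound, and growth was normalised to cultures receiving vehicle alone.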

[15] = NCI Yeast Anticancer Drug Screen. Data for the mlh1 rad18 strain (AID 175); conditions: S. cerevisiae mlh1 rad18 strain growth inhibition, stronger effect = higher value
Method in brief: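 Compound-treated yeast growth, normalised to vehicle controls. Strain bears defined DNA repair mutations.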

[16] = NCI Yeast Anticancer Drug Screen. Data for the rad18 strain (AID 177); conditions: S. cerevisiae rad18 mutant growth inhibition, stronger effect = higher value
Method in brief: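 Inhibition values reflect reduced yeast growth compared with vehicle-treated controls, using a strain engineered with a DNA damage repair defect.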

[17] = at 5.0 µM (retest, dose inferred, filed as 0.5)
[18] = at 50.0 µM (retest, dose inferred, filed as 5.0)

Measured: growth inhibition

COc1ccc([N+]2=NC(c3ccc([N+](=O)[O-])cc3)=NN(c3ccccc3)C2)cc1
active: [1]; at 100.0 µM 91% | [2]; at 100.0 µM 94% and 89% | [5]; at 50.0 µM 78.3% and 73.8% | [5]; at 100.0 µM 90% and 88% | [6]; at 50.0 µM 75.2% and 70.8% | [9]; at 100.0 µM 90% and 70% | [11]; [18] 84% and 88% | [11]; at 50.0 µM 90.5% and 91.4% | [12]; at 100.0 µM 93% | [14]; at 100.0 µM 93% and 92% | [15]; at 50.0 µM 87.9% and 86.3% | [16]; at 100.0 µM 90% and 87%
93% (active) and 41% (inactive): [4]; at 100.0 µM
inactive: [1]; at 1.2 µM -3% and -1% | [1]; at 3.7 µM -1% and 1% | [1]; at 11.0 µM 1% and 2% | [1]; at 33.0 µM 37% and 12% | [2]; at 1.2 µM 1% | [2]; at 3.7 µM 0% | [2]; at 11.0 µM -3% and -5% | [2]; at 33.0 µM 1% and -2% | [3]; at 1.2 µM -10% and -9% | [3]; at 3.7 µM -4% and -5% | [3]; at 11.0 µM 3% and 4% | [3]; at 33.0 µM 32% and 9% | [4]; at 1.2 µM -1% | [4]; at 3.7 µM -2% and -6% | [4]; at 11.0 µM -1% and 2% | [4]; at 33.0 µM 43% and -6% | [5]; at 1.2 µM -6% and -5% | [5]; at 3.7 µM -16% | [5]; [17] 8% and 7% | [5]; at 11.0 µM -17% and -13% | [5]; at 33.0 µM 34% and 11% | [5]; [18] 52% and 31% | [6]; at 1.2 µM -5% and -1% | [6]; at 3.7 µM -5% and -2% | [6]; [17] -10% and -3% | [6]; at 11.0 µM -5% and 1% | [6]; at 33.0 µM 6% and 5% | [6]; [18] 21% and 4% | [7]; at 1.2 µM 2% | [7]; at 3.7 µM 1% | [7]; at 11.0 µM 4% and 2% | [7]; at 33.0 µM 14% and 9% | [8]; [17] 2% and -1% | [8]; [18] 22% and 50% | [9]; at 1.2 µM 0% and 5% | [9]; at 3.7 µM -3% and 0% | [9]; at 11.0 µM -7% and 4% | [9]; at 33.0 µM 21% and 9% | [10]; [17] 5% and -13% | [10]; [18] 48% and 43% | [10]; at 50.0 µM 51% and 38.8% | [11]; at 1.2 µM 5% and 1% | [11]; at 3.7 µM 17% and 4% | [11]; [17] 15% and 17% | [11]; at 11.0 µM 17% and 9% | [11]; at 33.0 µM 35% and 5% | [12]; at 1.2 µM 0% and 1% | [12]; at 3.7 µM -1% | [12]; at 11.0 µM -2% | [12]; at 33.0 µM 27% and 7% | [13]; at 1.2 µM 0% | [13]; at 3.7 µM -2% and -3% | [13]; at 11.0 µM -1% and -3% | [13]; at 33.0 µM 14% and 16% | [14]; at 1.2 µM -2% and -3% | [14]; at 3.7 µM 3% and -1% | [14]; at 11.0 µM 8% | [14]; at 33.0 µM 48% and 42% | [15]; [17] 4% and 9% | [15]; [18] 67% and 51% | [16]; at 1.2 µM -8% and -5% | [16]; at 3.7 µM -2% and -3% | [16]; at 11.0 µM 12% and 15% | [16]; at 33.0 µM 34% and 33%
78.8% (active) and 63.6% (inactive): [8]; at 50.0 µM
90% (active) and 56% (inactive): [11]; at 100.0 µM
82% (active) and 58% (inactive): [3]; at 100.0 µM
92% (active) and 50% (inactive): [6]; at 100.0 µM
91% (active) and 63% (inactive): [7]; at 100.0 µM
92% (active) and 59% (inactive): [13]; at 100.0 µM
